69 sequences from PubChem BioAssay AID1508600 (Functional Genomics Laboratory (NCATS/FGL), 2020) can be followed below.

About 3,700 (7%) of roughly 53,000 sequences were called active. This is one part of a sample in which actives are shown more often than they occur.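 The calls were made as follows: active = gene knockdowns whose robust z-score for IL-1 alpha signal is at least 2 or at most -2, so actives lie on both sides; inactive = the rest.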

The nature of the assay: Components of the Cytosolic LPS Sensing Pathway: Gene Identification via Genome-wide siRNA Screen.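 Also: robust z of the log signal after scaling to non-targeting control siRNA wells of the plate.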 The conditions noted are these: RAW264.7 macrophages, IL-1a HTRF, actives lie on both sides, screened at 100 nM (by protocol), cells primed 5 h with Pam3CSK4 first. A digest of the protocol:
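Using IL-1a HTRF as read-out, the screen measured release from RAW264.7 cells after 48h siRNA knockdown (100 nM), 5 h Pam3CSK4 priming and 24 h cytosolic LipidA. Values were expressed relative to negative-control wells as robust z-scores.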
(Time-resolved FRET reads energy transfer from a long-lived donor to a nearby acceptor.)
Regarding GGAUUUGGAGUAGAUCAAUTT against Tial1, the z-score is 0.638 (inactive). With AAAAAACAGCACCCUGAUGTT against Olfr204 the figure was 1.1 (inactive). With GGCUUUAGGAAGAUCCUUGTT against Ilf2 the figure was -0.538 (inactive); with CCUUUAUGGGACACUAUUUTT against Alb, 0.588 (inactive); with CGAUGUGGACGAGAAGCUATT against Asap2, -0.702 (inactive). The figure for GGUGUCUUUCUUCACUCUUTT against Olfr862 is 0.225 (inactive).

Consider GACCCAGGCUCUGCUCUUUTT against Olfr1413, for which the z-score was 0.413 (inactive). With GGCUGAUCCAUUUUCACAATT against Adam6a the figure was -2.77 (active). With CCCAUAAGGGUGAAAUUCGTT against Tax1bp1 the figure was 0.444 (inactive). The figure for GGUAUUUGAAUUUCGUCCCTT against Zc3h15 is 0.122 (inactive); for GGCUCAUGAGAAGACACACTT against Zbtb17 it is 0.204 (inactive). Take GGCAAUGGCUUGGUCUUUUTT against Mapk6: the z-score is 0.0141 (inactive). The figure for GGGCAUGUUUAACGACAUUTT against Csf2ra is 1.49 (inactive); for GGAGUAUUACGUCUGAUAUTT against Nrxn1 it is 2.39 (active); for GGAAUUUGUGGAGAAACUATT against Gabbr1 it is -0.232 (inactive). With GGUGGAAUAUUUCAUGGACTT against Csnk2a1 the figure was 3.43 (active). With GGUGGCUAAAAGCUCUUCCTT against Odc1 the figure was 1.9 (inactive). For the sequence GGUGACAGAUUCUUUGAGGTT against Tti2, the z-score was 0.704 (inactive). The figure for CCUGAGAUUUCCUAACAUCTT against Prr11 is -0.281 (inactive); for CCUAACACUAGUCUCAGAATT against Olfr873 it is 0.192 (inactive).

In the case of GCUACUCAUUUAGCAGAGATT against Olfr76, the z-score is -0.887 (inactive).

Turning to GGAACUGUGAGACUUUUAGTT against Rabgap1, the z-score is 0.532 (inactive). In the case of GGUGACACAGGAGAAGAAGTT against Colec10, the z-score is -0.00926 (inactive). With GGACCUCAGCGAAGACAAUTT against Cd300e the figure was 0.114 (inactive). Regarding CCAUCAUUUAUGAAGACCCTT against Dcaf7, the z-score was -1.44 (inactive). As to CCUGCAAUCAAAACAUCAATT against Vmn1r10, the z-score was 1.13 (inactive).

For the sequence GGUUGCUGGAUGUCAUCUCTT against Hpn, the z-score was -2.05 (active). With GGGUGAGAUAGGAAAGUGGTT against Rab43 the figure was -0.111 (inactive). The figure for CGGGAUCUAUCCACUGAUGTT against Nrbp2 is -0.983 (inactive). With CCAUCAUGAACACUCAACATT against Olfr462 the figure was -2.59 (active); with CCAGAUAGGUAAAAAACAATT against Acta2, -0.562 (inactive). For GGGUCAUGGACAAUAGAAATT against Olfr52, the z-score was -0.833 (inactive). In the case of GGCCAAGAGAAUCUAAAGATT against Strn4, the z-score is -0.338 (inactive). With GGUGCAGUUUAAGAGAGAATT against Tmcc3 the figure was -0.224 (inactive); with GGGAUGAGUUCUUGUAAAUTT against Unc50, -1.32 (inactive). As to GGAAAUCGAGGACUUAUACTT against Wnk4, the z-score is 3.54 (active).

With GGACUUAAAAGAGGAGAUCTT against 4933434E20Rik, the z-score is 3.73 (active).

For GGAGUUAAUCAGUCAAAUGTT against Dclk2, the z-score was 0.754 (inactive). With GGUUAGUAUGUAGCUCCCATT against Olfr982 the figure was -0.401 (inactive); with GCUAGUGGUAAGUCAACCATT against Iqsec1, -0.882 (inactive). With GGGUUCAUUUUUGGCUUUCTT against Serpina3m the figure was 0.0735 (inactive); with GGUGGAGAACCAUAUCACATT against Abcg4, 0.105 (inactive); with GCAGCAUGGCAAAACCACATT against Zbtb12, -0.265 (inactive). With GCUUUCAUUAAGUCAGAUCTT against Flvcr2 the figure was 1.16 (inactive); with GGUUCUUAGGAGUUAACUCTT against Klf16, 2.71 (active). For the sequence GGAUUCCUGUUAAAAGUCUTT against Azin1, the z-score was -0.152 (inactive). GGUUUUGAAAAAGCAUCAATT against Myoz2: the z-score was -0.365 (inactive). The figure for GCAUGUGACCUCGUCUUGCTT against Apbb2 is -1.04 (inactive); for GCCGAGCUUUUGUGAGUAUTT against Rhobtb2 it is 0.247 (inactive); for GGUUUCUAUAAAUCUCCCUTT against Eif4b it is 0.895 (inactive).

Take GGCUUUUGAAGUAAAUACATT against Pcdhb14: the z-score is 2.65 (active). Take CGAACGGAAAAAUGGAAGUTT against Mrtfb: the z-score is 0.784 (inactive). With CCAUAGUUGAUGGAAGAUATT against Shld2 the figure was -0.847 (inactive); with GGACUGUGACAUAUUCUUUTT against Zfp54, 2.74 (active). The figure for GGGAAUCACCCUGAGAAAGTT against Ccndbp1 is -0.269 (inactive); for CCUCUUCUGCGCGGAUUUGTT against Ffar4 it is 0.708 (inactive); for CCAUUUAUUUGGACUUGUATT against Lig4 it is 0.303 (inactive). With GCCAGUAAGGAAUUCAACUTT against C3 the figure was -1.29 (inactive). In the case of GCUCUCAUUAGCAUUAUCGTT against Gria1, the z-score is 0.21 (inactive). The figure for GGAAGACAAUAAGAAGUGGTT against Niban2 is -0.576 (inactive); for GAAGCACAACCUCGGCUUUTT against AY074887 it is 0.448 (inactive). The figure for CCAUACAGAUCGCACCCUGTT against Txndc15 is -2.15 (active); for CGCGGAAACUCUCCACUUATT against Psme4 it is -1.18 (inactive); for GGCAAAUUCGAAAUAGACATT against Evx2 it is 0.227 (inactive). As for CGAGAAGUACAAAAGGGAGTT against Ccdc103, the z-score was -0.768 (inactive). For the sequence GGAUCCAGACACCUCAAGATT against Vxn, the z-score is 0.702 (inactive). With GCGACUGUACAACGAAUUGTT against Clp1 the figure was 3.34 (active); with GGAAGGAGGAAAAGUAGGUTT against Peli1, -0.00852 (inactive). In the case of CGGCCUCCAUGUUAAGAUATT against Csf2rb2, the z-score is -0.249 (inactive).
